Assay outcomes (PubChem BioAssay)
Rows were chosen to be rich in hits. Some 0.5% of all compounds tested hit in one or more screens of this group.
E coli growth-1: bacterial growth inhibition, counter-screen for AddAB inhibitors; inhibition, % at 11.9 µM; E. coli V3065 growth, OD600 absorbance, 18 h; 330,000 tested, 0.27% active;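 active means inhibition above the campaign's mean inhibition across all tested compounds plus 3 SD, cut at about 9.9% in these data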;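 further: uninfected addAB+ strain grown without phage in ampicillin broth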
AddAB inh: less growth of phage-infected E. coli with AddAB | inhibition, % at 11.9 µM | 330,000 tested, 0.29% active | E. coli expressing H. pylori AddAB, absorbance growth; in the data active means inhibition above about 12%
phage Ecoli inh: E. coli growth loss with phage present | inhibition, % at 11.9 µM | growth absorbance | 360,000 tested, 0.26% active; in the data active means inhibition above about 11%
Tat transport: blocks Tat-dependent protein export in E. coli. E. coli MC4100 TorA-mCherry Tat export, fluorescence. inhibition, % at 10 µM. 340,000 tested, 0.036% active. AID 488895;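 active means mean replicate inhibition at least 50% and at least half of replicates individually reaching 50%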;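 further: exported cargo escapes ClpAP degradation while cytoplasmic cargo is degraded and loses fluorescence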
E coli growth-2: E. coli growth inhibition; Escherichia coli growth, OD600, 23 h; active compounds read low; OD600 absorbance (no concentration beside the values); 330,000 tested, 0.21% active;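 active means OD600 absorbance below the run mean of sample wells minus 3.6 SD, in any replicate, cut at about 0.56 in these data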
Each line names hits and unclear results; the compound was inactive in the other large screens.

COc1ccc(NC(=O)CCC(=O)NN=Cc2cn(C)nc2C)cc1	none (no result: E coli growth-1, AddAB inh, phage Ecoli inh, Tat transport)
Cc1ccc(S(=O)(=O)Nc2cc(C)on2)cc1	none
CCCCCCCCC(=O)N1CCN(c2cc3c(cc2F)c(=O)c(C(=O)O)cn3CC)CC1	E coli growth-2 0.415
CC(CCC=CC(=O)O)OC1OC(C)C(O)CC1O (stereo not drawn)	none (no result: E coli growth-1, AddAB inh, phage Ecoli inh, Tat transport)
CCN1/C(=C/C=C/c2oc3ccc4ccccc4c3[n+]2CC)Oc2ccc3ccccc3c21	E coli growth-1 11.0 (no result: phage Ecoli inh, Tat transport)
COc1ccc(S(=O)(=O)NN=Cc2ccc([N+](=O)[O-])o2)c(OC)c1	E coli growth-2 0.509 (no result: E coli growth-1, AddAB inh, phage Ecoli inh, Tat transport)
O=C(NN=C/C(Br)=C/c1ccccc1)c1ccc([N+](=O)[O-])cc1	none (no result: E coli growth-1, AddAB inh, phage Ecoli inh, Tat transport)
COc1cc(C)c(Cc2cnc(N)nc2N)cc1OC	E coli growth-1 100.5, AddAB inh 100.2 (no result: phage Ecoli inh, Tat transport, E coli growth-2)
COC(=O)C1NC(C(NC(=O)COc2ccccc2)C(=O)NCc2ccc(OC)cc2)SC1(C)C (stereo not drawn)	none (no result: E coli growth-1, AddAB inh, phage Ecoli inh, Tat transport)
CC(=O)NCc1ccc(C(=O)CCl)cc1	E coli growth-2 0.506
CCn1cc(C(=O)NCCC(=O)OC)c(=O)c2cc3c(cc21)OCO3	none
C=C1C(=O)OC2C1CCC(C)=CCC[C@@]1(C)OC21 (stereo partly drawn)	none (no result: E coli growth-1, AddAB inh, phage Ecoli inh, Tat transport)
S=C(NCCCc1ccccc1)Nc1ccccc1	none (no result: E coli growth-1, AddAB inh)
COC(=O)c1cc(=O)n(CCc2ccc(OC)cc2)c(=Nc2ccc(F)c(Cl)c2)s1	none
O=S(=O)(Nc1ncccn1)c1ccccc1	none
CCCCCCCC(=O)N1CCN(c2cc3c(cc2F)c(=O)c(C(=O)O)cn3CC)CC1	E coli growth-2 0.097 (no result: E coli growth-1, AddAB inh)
CCC(C)C(N)C1=NC(C(=O)N[C@@H](CC(C)C)C(=O)N[C@H](CCC(=O)[O-])C(=O)N[C@H](C(=O)N[C@H]2CCCCNC(=O)[C@H](CC(N)=O)NC(=O)[C@@H](CC(=O)[O-])NC(=O)[C@H](Cc3cnc[nH]3)NC(=O)[C@@H](Cc3ccccc3)NC(=O)[C@H]([C@@H](C)CC)NC(=O)[C@@H](CCCN)NC2=O)[C@@H](C)CC)CS1.[Zn+2] (stereo partly drawn)	Tat transport 54.3 (no result: E coli growth-1, AddAB inh, phage Ecoli inh, E coli growth-2)
CC(=O)NCc1ccc(C(=O)CCl)s1	E coli growth-2 0.489
CC(=O)Nc1ccc(C(=O)CCl)cc1	E coli growth-2 0.415
CCC(C)C(CNC)NCC(Cc1cccc2ccccc12)NCCc1cccc(C(F)(F)F)c1 (stereo not drawn)	none (no result: E coli growth-1, AddAB inh, phage Ecoli inh, Tat transport)
CC1CN(C(C)CO)C(=O)c2cccc(NS(=O)(=O)c3cn(C)cn3)c2OC1CN(C)C(=O)NC1CCCCC1 (stereo not drawn)	none (no result: E coli growth-1, AddAB inh, phage Ecoli inh, Tat transport)
O=[N+]([O-])c1ccc(C=NNS(=O)(=O)c2ccc(F)cc2)o1	E coli growth-2 0.438 (no result: E coli growth-1, AddAB inh, phage Ecoli inh, Tat transport)
O=C(Nc1nnc(N2CCCCCC2)s1)c1cc(-c2ccc(Br)cc2)on1	none
COc1ccccc1NC(=O)CN(Cc1ccco1)C(=O)c1cc2ccccc2o1	E coli growth-2 0.538 (no result: phage Ecoli inh)
C/C=N/NC(=O)c1cc(Br)ccc1O	none (no result: E coli growth-2)
CCN1C(=O)C(=CN2CCN(c3ccccc3)CC2)SC1=S	none (no result: E coli growth-1, AddAB inh, phage Ecoli inh, Tat transport)
CC(=O)N1N=C(c2ccccc2)OC1c1ccc([N+](=O)[O-])s1 (stereo not drawn)	E coli growth-2 0.511 (no result: phage Ecoli inh)
Cc1ccc(-c2csc(N=C(N)N)n2)c(C)c1	E coli growth-2 0.438 (no result: Tat transport)
CCOC(=O)NN=Cc1ccccc1OC/C=C/c1ccccc1	none (no result: E coli growth-1, AddAB inh, phage Ecoli inh, Tat transport)
O=C(/C=C/Nc1ccccc1)c1ccc(Cl)cc1Cl	none
COC1=C(C)C(=O)C2=C(C1=O)C1C3CC4=C(C(=O)C(OC)=C(C)C4=O)C(CNC(=O)C(C)=O)N3C(C#N)C(C2)N1C (stereo not drawn)	phage Ecoli inh 15.3 (no result: E coli growth-1, AddAB inh, E coli growth-2)
N#CC(C(N)=O)=c1ccc2c(c1)N1C3=C(CCCC3)CC3CCCCC31N=2 (stereo not drawn)	none (no result: E coli growth-1, AddAB inh, phage Ecoli inh, Tat transport)
CCOc1ccc(-c2c(C(=O)NN=C(C)c3cccs3)nnn2-c2nonc2N)cc1	none (no result: E coli growth-1, AddAB inh, phage Ecoli inh, Tat transport)
Cc1cn(C2CC(N=[N+]=[N-])C(CO)O2)c(=O)[nH]c1=O (stereo not drawn)	E coli growth-2 0.062 (no result: E coli growth-1, AddAB inh, phage Ecoli inh, Tat transport)
O=[N+]([O-])c1ccc(Sc2cccc[n+]2[O-])c2nonc12	phage Ecoli inh 60.1, Tat transport 139.3, E coli growth-2 0.0865 (no result: E coli growth-1, AddAB inh)
CCOC(=O)CC1c2cc(F)ccc2S(=O)(=O)N1C1CCCCC1 (stereo not drawn)	none (no result: E coli growth-1, AddAB inh, phage Ecoli inh, Tat transport)
Cc1ccccc1CNC(=O)c1ccccc1C	none
N/C(=N\N=Cc1ccc(F)cc1)NN=Cc1ccc(F)cc1	E coli growth-2 0.417 (no result: E coli growth-1, AddAB inh, phage Ecoli inh, Tat transport)
Cc1cc(=O)[nH]c(NN=CC(C)c2ccccc2)n1 (stereo not drawn)	none (no result: E coli growth-1, AddAB inh, phage Ecoli inh, Tat transport)
